Laboratory results from PubChem BioAssay (NCATS).
Results filed as inconclusive are left out. A number with no mark means an inactive call. The source made the active and inactive calls. The call rests on the fitted dose curve; in most records, active means well fitted cell-killing curve with a large enough effect; inconclusive means small, poorly fitted or top-dose-only effect, or effect the other way; inactive means no such curve, though single readings can be large or run the other way.

Experiment: Quantitative High-Throughput drug screen in 47 multiple myeloma cell lines against the NCATS MIPE library collection: Karpas417_ECACC cell viability assay (AID 1918961)
Details: Karpas417 myeloma viability, CellTiter-Glo ATP luminescence, 48 h; viability (% of DMSO): at 45.8 µM (top of the series)
Summary of the method: (§1)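 Myeloma cell lines, 500 cells per well, exposed to MIPE 4.0 library compounds for 48 h at 37C, 5% CO2. Viability from ATP by CellTiter-Glo luminescence; normalised to DMSO (100%) and media-only (0%) wells.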
Potency means the concentration at half of the fitted maximal effect.

Row | Structure (SMILES) | Potency | viability (% of DMSO) [%]
1 | Cc1cc(CS(=O)(=O)c2ccccc2)cc(OCc2ccc(CN3CCC[C@H]3CO)cc2)c1 | 3.72 µM (active) | 
2 | COc1cc(C=CC(=O)O)ccc1O | 0.0042 µM (active) | 
3 | Cc1cccc(Nc2nc(N[C@@H]3CCCC[C@H]3N)ncc2C(N)=O)c1 | 3.72 µM (active) | 
4 | Cc1nc(NC(=O)N2CCC[C@@H]2C(N)=O)sc1-c1csc(C(C)(C)C)n1 | 1.05 µM (active) | 
5 | CC1=C(CC(=O)O)c2cc(F)ccc2C1=Cc1ccc(S(C)=O)cc1 (centres undefined) | 14.8 µM (active) | 
6 | CSc1cccc(Nc2ncc3cc(-c4c(Cl)cccc4Cl)c(=O)n(C)c3n2)c1 | 0.0264 µM (active) | 
7 | Cc1ccc(NC(=O)Nc2cc(C(F)(F)F)ccc2F)cc1Nc1ccc2c(c1)NC(=O)C2=Cc1ccc[nH]1 | 2.09 µM (active) | 
8 | Cc1c(-c2cccc3c(CCCOc4cccc5ccccc45)c(C(=O)O)n(Cc4cccnc4)c23)c(COc2ccc(N3CCN([S+](=O)([O-])N(C)C)CC3)cc2)nn1C |  | 124
9 | N#Cc1c(N(CC(=O)O)CC(=O)O)sc(C(=O)O)c1CC(=O)O |  | 86.2
10 | COc1nccc(-c2c(-c3ccc(F)cc3)ncn2C2CCC(O)CC2)n1 (centres undefined) | 4.69 µM (active) | 
11 | CC1(COc2ccc3c(c2)ncn3-c2ccc3cccc(N4CCC(N)CC4)c3n2)COC1 | 1.18 µM (active) | 

Experiment: Quantitative High-Throughput drug screen in 47 multiple myeloma cell lines against the NCATS MIPE library collection: KHM11_PLB cell viability assay (AID 1918962); further: nearly all actives have a fitted effect of over 35% in size
Details: KHM11 myeloma cell viability, CellTiter-Glo ATP luminescence, 48 h; series mostly up to 45.8 µM; viability, % of DMSO control: at the top concentration
Summary of the method: as §1

Row | Structure (SMILES) | Potency | viability, % of DMSO control [%]
12 | Cc1cccc(Nc2nc(N[C@@H]3CCCC[C@H]3N)ncc2C(N)=O)c1 | 4.18 µM (active) | 
13 | C=C1[C@H](n2cnc3c(=O)[nH]c(N)nc32)C[C@H](O)[C@H]1CO | 4.69 µM (active) | 
14 | Cc1nc(NC(=O)N2CCC[C@@H]2C(N)=O)sc1-c1csc(C(C)(C)C)n1 | 3.72 µM (active) | 
15 | CCOC(=O)[C@H]1O[C@H]1C(=O)N[C@@H](CC(C)C)C(=O)NCCC(C)C |  | 98.3
16 | CCC(=O)NCC[C@@H]1CCc2ccc3c(c21)CCO3 | 13.2 µM (active) | 
17 | CC(C)n1c(C=C[C@H](O)C[C@H](O)CC(=O)O)c(-c2ccc(F)cc2)c2ccccc21 | 14.8 µM (active) | 
18 | CSc1cccc(Nc2ncc3cc(-c4c(Cl)cccc4Cl)c(=O)n(C)c3n2)c1 | 0.0332 µM (active) | 
19 | Cc1ccc(NC(=O)Nc2cc(C(F)(F)F)ccc2F)cc1Nc1ccc2c(c1)NC(=O)C2=Cc1ccc[nH]1 | 7.43 µM (active) | 
20 | CCC(=C(CC)c1ccc(O)cc1)c1ccc(O)cc1 |  | 120
21 | Cc1c(-c2cccc3c(CCCOc4cccc5ccccc45)c(C(=O)O)n(Cc4cccnc4)c23)c(COc2ccc(N3CCN([S+](=O)([O-])N(C)C)CC3)cc2)nn1C | 20.9 µM (active) | 
22 | C[C@@H]1CC=CC=CC=CC=C[C@@H](O[C@@H]2O[C@H](C)[C@@H](O)[C@H](N)[C@H]2O)C[C@@H]2O[C@](O)(C[C@@H](O)C[C@@H]3O[C@@H]3C=CC(=O)O1)C[C@H](O)[C@@H]2C(=O)O | 13.2 µM (active) | 
23 | NC[C@H]1O[C@H](O[C@@H]2[C@@H](O)[C@@H](O[C@H]3O[C@H](CO)[C@@H](O)[C@H](N)[C@@H]3O)[C@H](N)C[C@@H]2N)[C@H](O)[C@@H](O)[C@H]1O |  | 80
24 | CC1(COc2ccc3c(c2)ncn3-c2ccc3cccc(N4CCC(N)CC4)c3n2)COC1 | 0.0148 µM (active) | 
